# Rows were chosen to be rich in hits. Some 9.4% of all compounds tested hit in one or more screens of this group.
# HTT cytoprotect: Huntington cell model cytoprotection by ATP luminescence | Potency, µM (doses to about 56.4 µM), for the others: cytoprotection (ATP increase), hits mostly activators | AID 1471 | 230,000 compounds, 0.14% hits | PC12 HTT-Q103 induced, cytoprotection, ATP luminescence, 40 h; also: potency is read from the fitted curve at half-maximal effect; % of control where 0% means no effect; nearly all actives have a fitted effect of over 45% in size
#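 PC12 cells with ecdysone-inducible HTT exon 1 Q103-GFP, induced with 100 nM tebufenozide and co-treated with library compounds in a dose series (1536-well, 1500 cells/well). Cytoprotection read as ATP content by ATPlite luminescence.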
# ALDH1A1 block: blocks purified human ALDH1A1 activity | P00352 | Purified ALDH1A1, NADH fluorescence, propionaldehyde substrate | Potency, µM (series often up to 75.3 µM), for the others: at the highest dose activity, negative = inhibition, hits mostly inhibitors | 220,000 compounds, 7.3% hits | AID 1030; active = well fitted inhibition curve with a large enough effect, not every such curve was filed as active; inconclusive = small, poorly fitted or top-dose-only effect, or another doubt; inactive = no such curve, though single readings can be large or run the other way;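 also: potency is read from the fitted curve at half-maximal effect; plate controls were no enzyme wells and a reference inhibitor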
# Target sequence (P00352 whole entry, looked up): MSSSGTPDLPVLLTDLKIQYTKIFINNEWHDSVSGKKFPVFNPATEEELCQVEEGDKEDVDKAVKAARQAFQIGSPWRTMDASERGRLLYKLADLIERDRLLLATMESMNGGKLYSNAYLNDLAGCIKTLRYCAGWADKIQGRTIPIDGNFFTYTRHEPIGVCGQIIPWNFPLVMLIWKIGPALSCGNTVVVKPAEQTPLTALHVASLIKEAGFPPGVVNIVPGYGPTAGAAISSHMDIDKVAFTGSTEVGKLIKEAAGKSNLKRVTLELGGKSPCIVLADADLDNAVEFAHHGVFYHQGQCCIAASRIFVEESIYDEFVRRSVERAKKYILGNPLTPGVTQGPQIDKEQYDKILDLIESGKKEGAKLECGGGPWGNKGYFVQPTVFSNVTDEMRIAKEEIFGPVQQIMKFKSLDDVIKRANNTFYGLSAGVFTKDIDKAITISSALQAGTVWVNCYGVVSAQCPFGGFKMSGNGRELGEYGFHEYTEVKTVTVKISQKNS
# HTT aggregate: reduces HttQ103-GFP aggregates in PC12 cells; Potency, µM (series often up to 46.1 µM), inactives show at the top dose activity change, negative = inhibition, usual class: inhibitors; 220,000 compounds, 1.1% hits; PC12 HttQ103-GFP aggregates, Acumen cytometry, 40 h; also: potency is read from the fitted curve at half-maximal effect; % is scaled to controls: 0 for no effect and ±100 for the full control effect; nearly all actives have a fitted effect of over 60% in size
#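 Ecdysone-promoter PC12 model expressing HTT exon 1 Q103 fused to GFP, induced by tebufenozide at 100 nM final. Compounds titrated; aggregates sized 1–25 µm scored on a 488 nm laser cytometer.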
# IMPase cell inh: membrane-permeable compound that blocks inositol monophosphatase; CHO-M1 cells, IP1 accumulation, HTRF TR-FRET ratio; inhibition (IP1 accumulation), % at 46.1 µM; 120,000 tested, under 10 active; AID 901; active = well fitted curve in the direction sought with a large enough effect in the signal ratio, not every such curve was filed as active; inconclusive = small, poorly fitted or top-dose-only effect, or a change in a side signal; inactive = no such curve, though single readings can be large or run the other way; the % refers to the signal ratio;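 also: cells stimulated with carbachol in lithium chloride buffer; plate controls were DMSO basal wells for no effect and reference inhibitor wells for full effect; higher means more IMPase inhibition seen as more IP1 and lower FRET ratio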
#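 Cellular IMPase inhibition is scored as a rise in cytosolic IP1, detected by competitive TR-FRET between d2-labelled IP1 and a europium anti-IP1 antibody. M1-expressing CHO cells were stimulated with carbachol for 30 min at 37C, with lithium (50 mM LiCl) present in the buffer.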
# HPGD block: blocks human HPGD enzyme activity; P15428; purified HPGD, NADH fluorescence kinetic, PGE2 substrate; Potency, µM, for inactives: at the top dose activity change, negative = inhibition, usual class: inhibitors; 150,000 compounds, 4.3% hits; AID 894; active = well fitted inhibition curve with a large enough effect, not every such curve was filed as active; inconclusive = small, poorly fitted or top-dose-only effect, or another doubt; inactive = no such curve, though single readings can be large or run the other way; also: potency is read from the fitted curve at half-maximal effect; % is scaled to controls: 0 for no effect and ±100 for the full control effect
# Target sequence (P15428 whole entry, looked up): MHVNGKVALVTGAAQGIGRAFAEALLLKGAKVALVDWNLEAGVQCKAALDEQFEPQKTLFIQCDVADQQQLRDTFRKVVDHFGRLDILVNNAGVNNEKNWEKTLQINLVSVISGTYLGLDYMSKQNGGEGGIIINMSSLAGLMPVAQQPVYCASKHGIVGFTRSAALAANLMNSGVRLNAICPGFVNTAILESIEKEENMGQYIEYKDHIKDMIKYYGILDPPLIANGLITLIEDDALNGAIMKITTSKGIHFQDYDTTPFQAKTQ
#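 20 nM HPGD preincubated 15 min at room temperature with compound in 50 mM Tris-HCl pH 8, 0.01% Tween 20. Started with 1 mM NAD+ and 30 uM prostaglandin E2; NADH fluorescence (360/450 nm) read 5 times over 30-s intervals, last minus first.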
# IMPase Li inh: cell-permeable IMPase inhibitors with lithium potentiation; CHO-M1 cells, IP1 TR-FRET (IP-One), carbachol + lithium; Potency, µM (titrated, usually from 59.4 µM), without a hit: at the highest dose activity, negative = IMPase inhibition, most hits filed as inhibitors; 210,000 compounds, 0.35% hits; AID 1457;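 also: IP1 builds up when IMPase is blocked and the TR-FRET signal falls; potency is read from the fitted curve at half-maximal effect; plate controls were basal vehicle for no effect and high inhibitor control for full effect; nearly all actives have a fitted effect of over 50% in size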
#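 Concentration–response in CHO-M1 cells, lithium-potentiated; 30 min at 37C. IP1 detected by competitive TR-FRET after 10 min lysis at RT. Hill-fitted AC50.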
# An asterisk follows results filed as active; ? = inconclusive; . = not tested or not shown; [ ] = remark or other dose. Unless noted, calls follow the shape of the dose curve; as a rule, active = well fitted curve in the direction sought with a large enough effect; inconclusive = small, poorly fitted or top-dose-only effect, or another doubt; inactive = no such curve, though single readings can be large; an effect the other way counts as inactive or inconclusive.
SMILES,HTT cytoprotect,ALDH1A1 block,HTT aggregate,IMPase cell inh,HPGD block,IMPase Li inh
N=c1sc2ccccc2n1-c1ccccc1,9%[10 µM],-2%,-8%,0,0%,19%[38.3 µM]
O=C(Nc1nc2ccccc2s1)Nc1ccc([N+](=O)[O-])cc1Cl,21%[10 µM],.,-9%[9.22 µM],.,.,.
CN1CCN(CC(=O)N2c3ccccc3Sc3cc4ccccc4cc32)CC1,7%[10 µM],-1%[13.5 µM],.,.,0%,3%
CCc1ccc(-n2c(CSc3nnnn3-c3ccccc3)nc3ccccc3c2=O)cc1,-20%,1.4µM*,1%,-3,-11%,28%[38.3 µM]
Cc1ccc(-c2csc(=S)n2CC(=O)OCC(=O)NCc2ccc(F)cc2)cc1,0%,13µM*,6%,17,16µM*,52%[38.3 µM]
Cc1ccccc1OCCN1C(=O)C(=O)c2cccc(C)c21,-6%[10 µM],0.22µM*,-3%,.,-21%,2%
CCNc1nc(N)nc(Oc2ccc(OCCOc3ccc(Cl)cc3Cl)nn2)n1,-22%[0.074 µM],-3%,2%,11,1µM*,20%[38.3 µM]
S=c1[nH]nc(-c2ccc(Cl)cc2Cl)n1Cc1ccccc1,.,32µM*,3%,.,16µM*,16%
O=C1c2ccccc2[C@@H]([C@@H]2c3ccccc3C(=O)c3cc(Br)ccc32)c2ccc(Br)cc21,1%[10 µM],-11%[13.5 µM],.,.,-8%,8%
COc1cc(C(=O)NNC(=O)c2ccc(NC(=O)C(C)(C)C)cc2)cc(OC)c1OC,37%[10 µM],12%,15%[9.22 µM],.,.,10%
CC(=O)Nc1ccc(NC(=O)c2ccco2)cc1,-33%,-1%,-7%,6,-12%,18%[38.3 µM]
Cc1ccc(C(=O)O)cc1Nc1nc2ccccc2n2nnnc12,.,.,.,13,.,.
COc1ccc(Cl)cc1NC(=O)CSC1=Nc2ccccc2C2=NC(CC(=O)NC3CCCCC3)C(=O)N12 (stereo not drawn),.,.,.,4,.,.
Cc1cc(NS(=O)(=O)c2ccccc2)cc(Cl)c1O,-9%,7.1µM*,?,4,-26%,2%[38.3 µM]
Cn1c(CSc2nnc(SCc3ccccc3)s2)nc2ccccc21,-44%,25µM*,-6%,-11,-26%,12%[38.3 µM]
CC(=O)Nc1ccc(N/C=C/C(=O)C(C)(C)C)cc1,16%,22µM*,27%,4,?,25%[38.3 µM]
COCCOC(=O)c1[nH]c2c(c1C)C(=O)CC(c1ccco1)C2 (stereo not drawn),-34%,?,10%,4,-11%,27%[38.3 µM]
CCn1c(SCC(=O)Nc2ccccc2C)nc2nc3c(cc2c1=O)COC(C)(C)C3,-7%[10 µM],14µM*,-18%[9.22 µM],.,.,.
COC(=O)N1CCC2(CC1)CCN(c1ccncc1)CC2,17%,6%,.,.,0%,18%
CCn1c(SCC(=O)c2ccc(OC)cc2)nnc1C(C)NC(=O)c1ccc(OC)cc1 (stereo not drawn),20%[10 µM],12µM*,16%,5,-16%,-8%
O=C(CSc1nnnn1-c1ccc(O)cc1)Nc1cccc(S(=O)(=O)N2CCCC2)c1,4%,-1%,-6%,2,-6%,20%[38.3 µM]
CN(Cc1ccccc1)C(=O)CSc1nc2ccccc2c(=O)n1Cc1ccco1,-3%,7.9µM*,?,-3,-26%,1%[38.3 µM]
C/C=C(\CS(=O)(=O)c1ccccc1)S(=O)(=O)c1ccccc1,?,8.9µM*,?,12,-12%,12%[38.3 µM]
Cn1c2ccccc2c2n[nH]c(=O)nc21,-36%,-2%,-15%,.,.,-16%
CCOC(=O)c1sc2nc3c(SCC(=O)O)cc(C(=O)c4ccccc4O)cn3c(=O)c2c1C,.,1%,19%,.,.,15%
SMILES,HTT cytoprotect,ALDH1A1 block,HTT aggregate,IMPase cell inh,HPGD block,IMPase Li inh
CC(C)(C)NC(=S)NNC(=O)c1cccc(Br)c1,-141%,11µM*,11µM*,.,.,3%
Cc1ccc(CNC(=O)CSc2c3c(nc4cc(Cl)ccc24)CCCC3)o1,?,20µM*,17%[9.22 µM],-19,?,22%[38.3 µM]
CCO[P@]1(=O)OC[C@@H]2O[C@H](n3cnc4c(N)ncnc43)[C@H](O)[C@@H]2O1,-13%[10 µM],5%[13.5 µM],.,.,-3%,6%
COc1cccc(CCc2nnc(CCC(=O)NC(C)Cc3cccs3)o2)c1 (stereo not drawn),20%[10 µM],.,-4%[9.22 µM],.,.,.
Cc1cc(NC(=O)CSc2nnnn2-c2ccccc2)no1,-7%[10 µM],16µM*,11%[9.22 µM],.,.,13%
O=C(NCc1ccccc1)c1ccc(Br)cc1Br,-52%[10 µM],5%,-3%,.,3.5µM*,0%
Cc1ccc(NC(=O)COC(=O)Cc2csc(-c3cccc(F)c3)n2)cc1C,25%[10 µM],11µM*,6%,.,-16%,-7%
O=C(O)CCSc1nc2ccccc2c(=O)[nH]1,-3%[10 µM],12%,16%,4,-5%,5%
O=C1CSC(=S)N1/N=C\c1ccc(Cl)c([N+](=O)[O-])c1,14%[10 µM],-16%[13.5 µM],.,.,-18%,12%
Cc1ccc(S(=O)(=O)N2CCN(C(=O)c3c(C)nn(-c4ccccc4)c3Cl)CC2)cc1,7%[10 µM],-4%,-20%,-1,-11%,13%[38.3 µM]
COc1ccccc1N1CCN(C(=O)c2cc3c(s2)CCC3)CC1,7%,20µM*,-23%[1.84 µM],3,-18%,27%[38.3 µM]
COc1cccc2sc(N3CCN(c4nc5ccccc5s4)CC3)nc12,-29%[0.074 µM],14µM*,23%,0,.,.
COc1ccc(N2CCN(CC(O)c3c[nH]c4ccc(OC)cc34)CC2C)cc1 (stereo not drawn),-67%,-3%,13µM*,9,-7%,2%[38.3 µM]
Cc1cc(C)cc(Nc2nc3ccccc3nc2-n2nc(C)cc2C)c1,.,.,.,6,.,.
COC(=O)[C@H](Cc1ccccc1)NC(=O)O[C@@H]1C(=O)c2ccc(OC)cc2O[C@H]1c1ccc2c(c1)OCO2,-20%,5%,.,.,-9%,9%
O=C(CCN1C(=O)c2ccccc2C1=O)N1CCCCCC1,-7%,20µM*,-23%,-1,16µM*,5%[38.3 µM]
Cc1nc(SCC(=O)NCc2ccco2)nc(C)c1C,-16%,25µM*,-1%,-10,7.9µM*,-4%[38.3 µM]
COc1ccccc1CNc1cc(-c2c(C)noc2C)ncn1,-10%,8%,.,.,.,12%
COc1ccc(N=C2SC(CC(=O)Nc3ccccc3OC)C(=O)N2Cc2ccco2)cc1 (stereo not drawn),-6%[10 µM],9%,-9%,.,?,2%
O=c1c2c3c(sc2ncn1/N=C/c1ccccc1)CCCC3,-11%[10 µM],11µM*,-15%,-6[0.369 µM],0%,8%
C[C@H](CCC(=O)O)C1CC[C@H]2C3CC[C@@H]4C[C@H](O)CC[C@]4(C)C3C[C@H](O)[C@]12C (stereo partly drawn),-20%,1%,.,.,.,3%
Cc1cccc(CNc2nc(-c3ccc(C(=O)N(C)C)cc3)nc3ccccc23)c1,-47%,-8%,.,.,25µM*,14%

# Source: PubChem
